# KB-3-1 cytotox: kills parental KB-3-1 adenocarcinoma cells; Potency, µM (series often up to 46.1 µM), usual class: cytotoxic; AID 1347075; KB-3-1 viability, CellTiter-Glo ATP luminescence, 72 h; 400,000 compounds, 1.4% hits; note: potency is the fitted concentration of half-maximal effect; nearly all actives have a fitted effect of over 60% in size
#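 KB-3-1 parental drug-naive adenocarcinoma cells in DMEM/10% FBS, incubated 72 h at 37 C with pin-transferred compounds across a concentration series. Viability by CellTiter-Glo luminescence; concentration-response curves fitted after normalization.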
# KB-V1 cytotox: kills drug-selected multidrug resistant KB-V1 cells. KB-V1 MDR cells viability, CellTiter-Glo, 72 h. Potency, µM (doses to about 46.1 µM), usual class: cytotoxic. AID 1347076. 400,000 compounds, 3.4% hits; note: potency is the fitted concentration of half-maximal effect; nearly all actives have a fitted effect of over 60% in size
#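 Cytotoxicity toward P-gp-expressing KB-V1 cells was determined as loss of CellTiter-Glo luminescence after 72 h at 37 degrees C. Compounds were tested in quantitative HTS format across a concentration range, with curves fitted to normalized data.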
# PI4K2A block: inhibitors of human PI4K2A. Q9BTU6. purified PI4K2A, ADP-Glo luminescence, 1 h; active compounds read low. activity change, negative = inhibition, % at 76.9 µM. 420,000 compounds, 0.13% hits; in the data active = activity change below about -50%; inconclusive = mostly about -30% to -49%;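 note: -100% = wells without enzyme as full effect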
# Target sequence (Q9BTU6 whole entry, looked up): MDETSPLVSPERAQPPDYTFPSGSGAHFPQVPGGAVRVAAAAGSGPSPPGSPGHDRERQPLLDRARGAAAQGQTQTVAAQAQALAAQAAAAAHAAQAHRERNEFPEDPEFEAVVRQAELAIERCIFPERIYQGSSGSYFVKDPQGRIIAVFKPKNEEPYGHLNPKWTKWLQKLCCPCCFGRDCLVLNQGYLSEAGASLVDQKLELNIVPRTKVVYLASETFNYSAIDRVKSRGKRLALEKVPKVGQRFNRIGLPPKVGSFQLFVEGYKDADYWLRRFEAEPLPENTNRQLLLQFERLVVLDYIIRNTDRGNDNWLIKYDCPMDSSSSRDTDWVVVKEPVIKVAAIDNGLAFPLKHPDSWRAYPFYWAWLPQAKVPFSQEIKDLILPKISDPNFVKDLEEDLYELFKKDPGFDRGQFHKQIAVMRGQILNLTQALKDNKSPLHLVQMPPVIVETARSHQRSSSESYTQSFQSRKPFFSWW
#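 PI4K2A activity was measured by ADP-Glo luminescence: enzyme (4 ug/mL stock) and phosphatidylinositol (1.2 mM stock) in Tris pH 7.5/MgCl2/EGTA/Triton X-100 buffer were reacted with ATP (300 microM stock) for one hour at ambient temperature.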
# A549 viability: A549 cytotoxicity, counter-screen for Nrf2 inhibitors | A549 ARE-Fluc cells, CellTiter-Fluor viability, 18-24 h | Potency, µM (doses to about 46 µM), inactives show at the top dose activity change, negative = cytotoxicity, usual class: inhibitors | 390,000 compounds, 0.16% hits; note: potency is the fitted concentration of half-maximal effect
#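 A549 ARE_Fluc cells in 5% FBS OPTI-MEM were exposed to compounds in concentration-response for 18-24 h at 37 deg C. Viability was read by CellTiter-Fluor fluorescence (Ex 405/Em 525) after 30 min, before the luciferase read.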
# Nrf2 inh: Nrf2 pathway inhibition | Potency, µM (series often up to 46 µM), inactives show at the top dose activity change, negative = inhibition, hits mostly inhibitors | AID 504444 | 360,000 compounds, 2.1% hits | A549 ARE-Fluc reporter, luciferase luminescence, 18-24 h; note: potency is the fitted concentration of half-maximal effect; nearly all actives have a fitted effect of over 60% in size
#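 Two sequential reads on A549 ARE_Fluc cells exposed to compound for 18-24 h: a CellTiter-Fluor fluorescence read for viability, then a luciferase luminescence read for Nrf2/ARE activity.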
# Giardia kill: Giardia lamblia killing. AID 540267. 340,000 compounds, 0.15% hits. activity change, % at 7.66 µM, hits read low. Giardia lamblia trophozoite viability; in the data active = activity change below about -80%; inconclusive = between about -30% and that limit;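 note: parasites exposed to compound for two days anaerobically before the ATP read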
#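 Luminescence from cellular ATP indicates surviving trophozoites (100 cells/well) following 48 hrs anaerobic compound treatment at 37 deg C; signal develops 15-30 min at room temperature.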
# * = called active by the depositor; i = inactive; ? = inconclusive; nt = not tested or not shown; ! = not confirmed by another sample. In the library only some 5.7% were active in any assay of this set; here they are far more common. Unless noted, calls come from the whole dose curve; as a rule, active = well fitted curve in the direction sought with a large enough effect; inconclusive = small, poorly fitted or top-dose-only effect, or another doubt; inactive = no such curve, though single readings can be large; an effect the other way counts as inactive or inconclusive. Unless noted, % is set by controls: 0 for no effect and ±100 for the full control effect.
SMILES,KB-3-1 cytotox,KB-V1 cytotox,PI4K2A block,A549 viability,Nrf2 inh,Giardia kill
COc1ccc(C(=O)CSc2nnc(-c3cccs3)o2)cc1OC,nt,nt,1.0,nt,nt,nt
O=C(/C=C/c1ccncc1)c1ccc2c(c1)OCCO2,23.1µM*,?,1.0,1.2%,?,?
c1ccc(Nc2scc(-c3ccccc3)[n+]2Cc2ccco2)cc1,?,?,-0.1,33.3%,?,-17.1
CCOc1ccc(-c2nc(CSCC(=O)N3CCN(c4cccc(C(F)(F)F)c4)CC3)c(C)o2)cc1,?,18.4µM*,-2.9,?,nt,nt
Cc1cc(C)nc(NC(=O)c2c(-c3ccccc3Cl)noc2C)c1,i,7.31µM*,1.6,-1.4%,-1.4%,4.6
COc1cc(-c2nnc(COc3ccc4ccccc4c3)o2)cc(OC)c1OC,i,23.1µM*,2.7,1.1%,?,-10.3
CC(=O)c1nc(N2CCN(S(=O)(=O)c3ccc(C)cc3)CC2)c2ccccc2n1,nt,nt,nt,6.7%,-28.2%,24.9
Cc1ccnc(NS(=O)(=O)c2ccc(NC(=O)C(C)(C)Oc3ccc(Cl)cc3)cc2)n1,i,i,1.3,-0.5%,0.8%,nt
O=C1CCc2cc(S(=O)(=O)Nc3ccncc3)ccc2N1,nt,nt,nt,0.3%,11.3%,nt
COc1ccc(OC)c(NC(=O)Cc2nn(C)c(=O)c3ccccc23)c1,i,?,3.8,-5.0%,?,4.2
Cc1cc2c(s1)c1cnn(Cc3cccc(C)c3F)c(=O)c1n2C,nt,nt,nt,1.8%,4.9%,nt
O=C1CNC(=S)N1Cc1ccc(F)cc1,i,i,1.8,1.3%,8.3%,20.9
CC(C)COc1ccc(-c2csc(N3CCC(C(N)=O)CC3)n2)cc1,nt,nt,-2.5,nt,nt,nt
O=C(NCCc1ccc2c(c1)OCCO2)c1ccc(F)cc1,i,23.1µM*,0.1,4.7%,-25.3%,15.9
O=S(=O)(c1ccccc1)n1ccc2ccccc21,i,i,9.1,4.2%,nt,-8.8
CCCCN(c1ccccc1)S(=O)(=O)c1cccc(C(=O)Nc2c(C)n(C)n(-c3ccccc3)c2=O)c1,25.9µM*,2.59µM*,-4.9,-17.3%,-21.7%,28.2
Cc1ccc2c(c1)cc(CN(Cc1ccc3c(c1)OCO3)C(=O)c1ccccc1)c1nnnn12,i,i,6.0,-3.3%,4.6%,-14.2
CS(=O)(=O)Nc1ccccc1C(=O)Nc1cccc(Cl)c1,?,i,1.2,-3.4%,?,-0.3
CSCC[C@H](NC(=O)OC(C)(C)C)c1nnc(SCc2cccc(F)c2)o1,i,i,-10.0,-2.1%,nt,-18.9
Cc1ccc(C2CC2C(=O)NNC(=S)Nc2cccc(C)c2)cc1 (stereo not given),i,16.4µM*,2.0,-11.6%,?,6.6
Cc1ccc(CCNC(=O)CCn2nc(-c3ccc(C)cc3)ccc2=O)cc1,i,i,-0.4,2.8%,nt,nt
CC1=NN(c2cccc(F)c2)C(=O)/C1=C/c1ccc(N(C)C)cc1,i,i,-8.1,0.9%,-4.9%,-6.3
Cc1ccc(C(=O)O/N=C(\N)c2ccccn2)cc1,i,i,-85.8*,-6.7%,?,-26.1
COc1ccc(C(=O)N[C@H](C(=O)NCCCn2nc(C)cc2C)C(C)C)cc1,i,14.6µM*,4.0,0.2%,1.6%,-4.4
COc1nnc(-c2ccc(N3CCCCC3)c(N)c2)c2ccccc12,i,i,0.3,-11.0%,20.6µM*,-2.5
SMILES,KB-3-1 cytotox,KB-V1 cytotox,PI4K2A block,A549 viability,Nrf2 inh,Giardia kill
O=C(OCc1cn(Cc2ccc(F)cc2F)nn1)N1CCOCC1,nt,nt,3.4,nt,nt,nt
Cc1onc(-c2ccccc2)c1C(=O)Nc1ncc([N+](=O)[O-])s1,?,23.1µM*,4.3,?,10.3µM*,-94.4*
CC(C)COc1cccc(C(=O)Nc2cc(S(=O)(=O)N3CCOCC3)ccc2N2CCCC2)c1,i,18.4µM*,0.7,-15.4%,?,0.5
O=S(=O)(NCC(Nc1ccc(Cl)cc1)c1ccccc1)c1ccccc1 (stereo not given),?,18.4µM*!,1.9,?,?,1.6
COc1ccc(-c2nc3ccccc3o2)cc1NC(=O)COc1ccc(C)c(C)c1,5.8µM*,?,2.2,-5.2%,nt,nt
COc1cc2c(cc1OC)/C(=C/C(=O)c1ccc(OC)c([N+](=O)[O-])c1)NCC2,i,i,-4.7,-24.1%,?,4.0
CCOc1cc(C2c3c(oc4cc(C)c(Cl)cc4c3=O)C(=O)N2Cc2ccco2)ccc1O (stereo not given),?,1.84µM*,4.8,-5.4%,-2.7%,2.8
Cc1ccc(NC(=O)c2nc(S(=O)(=O)Cc3ccccc3)ncc2Cl)cc1,13µM*,?,-0.6,-15.3%,-20.7%,-1.9
Cc1csc(NC(=O)c2cccn2C)n1,i,i,-19.2,-2.4%,?,-2.6
Cc1ccc(CNC(=O)OC(C)(C)C)c(/C=C/S(=O)(=O)NCCc2ccccc2)c1,nt,nt,-0.5,nt,nt,nt
CCN(CC)CCCOc1cc2nc(N3CCCN(C)CC3)nc(NC3CCN(C)CC3)c2cc1OC,?,i,nt,nt,nt,nt
O=C(c1ccc(Cl)c(S(=O)(=O)N2CCCCCC2)c1)N1CCN(c2ccccc2O)CC1,i,?,0.3,-14.7%,18.4µM*,-2.4
Cc1ccc(NC(=O)c2ccc(CNS(=O)(=O)c3ccc4c(c3)C(C)(C)C(=O)N4C)cc2)cc1F,nt,nt,-1.3,-18.9%,23.1µM*,nt
CN(CCCN(Cc1ccc(Cl)cc1)c1ccc(Br)cn1)C(=S)NCCCc1cnc[nH]1,?,i,nt,-0.4%,?,-6.3
Cc1ccnc(NC(=O)c2sc3ccccc3c2Cl)c1,i,?,-0.1,11.0%,?,-80.2*
COc1ccc(COc2cc(-c3cccc(OC)c3)nc3ccc(NC(=O)c4ccc(OC)cc4)cc23)cc1,4.11µM*,i,0.4,-0.1%,-8.5%,-2.4
COc1ccc(-c2nc(CS(=O)(=O)CC(=O)NCCc3cc(OC)ccc3OC)c(C)o2)cc1,i,8.2µM*,4.3,1.1%,?,-1.5
CN(C)C=Nc1ncc2c([nH]c3ccccc32)c1C#N,?,7.31µM*,5.6,-9.5%,-10.9%,9.0
Cc1ccc(S(=O)(=O)/C(=C/Cl)NC(=O)c2ccccc2)cc1,13µM*,i,12.6,-7.1%,18.4µM*,-16.3
CCOc1cc(/C=N\NC(=O)c2c(C)nc3ccccn23)ccc1O,i,i,-0.7,-1.1%,-0.4%,-6.5
CCOC(=O)Cn1nc(C)c(NC(=O)COc2ccc(Cl)cc2C)c1C,i,?,4.0,-1.7%,23.1µM*,nt

# Screening data from PubChem.
